Screen size: about 17,000 compounds; about 260 (1.5%) were called active. This is one part of a sample in which actives are shown more often than they occur.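 How the source made its calls: active means spot fluorescence over background with P-value below 7% in all four replicate spots, showing protein binding; inactive means the rest.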

Consider 5 molecules from PubChem BioAssay AID624141 (Broad Institute, 2012).

Myc proto-oncogene protein (Homo sapiens), sequence (P01106 whole entry, looked up): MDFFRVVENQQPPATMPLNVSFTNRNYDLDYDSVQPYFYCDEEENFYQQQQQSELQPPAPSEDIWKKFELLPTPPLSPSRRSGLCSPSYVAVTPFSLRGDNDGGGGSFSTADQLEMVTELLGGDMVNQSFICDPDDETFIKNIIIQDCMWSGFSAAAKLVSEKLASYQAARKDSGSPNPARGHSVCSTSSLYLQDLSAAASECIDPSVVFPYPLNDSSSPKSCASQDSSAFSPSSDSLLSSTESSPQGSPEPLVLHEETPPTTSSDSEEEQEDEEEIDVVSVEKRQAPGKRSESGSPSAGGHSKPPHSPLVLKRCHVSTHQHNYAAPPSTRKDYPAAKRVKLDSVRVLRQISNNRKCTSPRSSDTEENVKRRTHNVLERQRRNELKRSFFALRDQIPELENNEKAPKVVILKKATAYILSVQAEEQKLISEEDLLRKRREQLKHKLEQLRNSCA

This test concerns the target Myc proto-oncogene protein (Homo sapiens) (UniProt P01106). Briefly: binders of human c-Myc, primary screen, biochemical, small molecule microarray, anti-His fluorescence (AID 624141). The conditions noted are these: His-c-Myc binding.
As for `c1ccc(CCCCN2CCC(c3ccccc3)CC2)cc1`, the result was inactive.
For `c1cncc(CNCCc2c[nH]c3ccccc23)c1` the value was “active”.
For `C[C@H](CO)N1C[C@H](C)[C@H](CN(C)C(=O)Oc2ccc3ccccc3c2)OCc2cnnn2CCCC1=O` the value was “inactive”.
The entry for `COc1ccc2[nH]cc(CCNCc3ccc(Br)cc3)c2c1` is “inactive”.
Turning to `CN[C@@H]1C[C@H]2O[C@@](C)([C@@H]1OC)n1c3ccccc3c3c4c(c5c6ccccc6n2c5c31)C(=O)NC4`, the call was inactive.
